Screening results: PubChem BioAssay, National Center for Advancing Translational Sciences (NCATS)
This is a sample that favours compounds with a hit; in the whole collection about 2% have one here.
KDM4E inh = blocks human JMJD2E demethylase activity. B2RXH2. JMJD2E catalytic domain, FDH-coupled NADH fluorescence (FDH is formaldehyde dehydrogenase). Potency, µM (doses to about 57.1 µM), for the others: at the highest dose activity change, negative = inhibition, actives largely listed as inhibitors. 230,000 tested, 1.6% active; active means well fitted inhibition curve with a large enough effect, not every such curve was filed as active; inconclusive means small, poorly fitted or top-dose-only effect, or another doubt; inactive means no such curve, though single readings can be large or run the other way;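 further: potency means the concentration at half of the fitted maximal effect; 0% = wells with enzyme and -100% = buffer wells without enzyme; nearly all actives have a fitted effect of over 50% in size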
Six1-Eya2 inh = blocks human Six1 binding to Eya2; AlphaScreen GST-Six1/His-Eya2 binding, biochemical; hits give low values; activity change, % (concentration not given with the values); 360,000 tested, 0.56% active; Q15475+O00167; AID 651725
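AlphaScreen luminescence read after one hour at 37 °C in darkness. Pin-transferred compounds met GST-Six1 and His-Eya2 protein (5X stock 250 nM/500 nM) plus glutathione donor and Ni-chelate acceptor beads (5X, 50 ug/mL).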
CtBP-E1A inh = CtBP/E1A binding inhibition; AlphaScreen GST-E1A/His-CtBP binding, 1536-well; hits give low values; activity change, % (no concentration beside the values); 340,000 tested, 0.49% active
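AlphaScreen with 125 nM GST-E1A and 125 nM His-CtBP (5X stocks) in Tris pH 8.0, 300 mM NaCl, BSA, Tween 20, TCEP. Compounds preincubated 2 h at 37 deg C, then glutathione donor/nickel acceptor beads added for 1 h at 37 deg C in dark.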
KCNH2 3.1 inh = KCNH2 3.1 (human) potassium channel inhibition. 340,000 tested, 0.95% active. U2OS KCNH2 3.1, thallium flux FluxOr; hits give low values. activity change, % (tested at about 1.8 µM);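 active means maximum activity change below -70%; inconclusive means maximum activity change from -70% to -50%; inactive means maximum activity change above -50%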;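 further: thallium influx rate constant from kinetic fluorescence after stimulation buffer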
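Virally transduced U2OS (3.1 isoform, 4 h infection in dark at RT) → overnight 37 C → FluxOr + Red40 in HBSS/HEPES, 45 min → stimulation buffer, 2 min kinetic read → rate constant vs DMSO controls.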
hERG WT inh = blocks the wildtype human KCNH2 potassium channel; 340,000 tested, 0.37% active; U2OS, BacMam KCNH2, thallium flux FluxOr; hits give low values; activity change, % at 1.84 µM; AID 720551; Q12809;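 active means maximum activity change below -70%; inconclusive means maximum activity change between -70% and -50%; inactive means maximum activity change above -50%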
Target sequence (Q12809 whole entry, looked up): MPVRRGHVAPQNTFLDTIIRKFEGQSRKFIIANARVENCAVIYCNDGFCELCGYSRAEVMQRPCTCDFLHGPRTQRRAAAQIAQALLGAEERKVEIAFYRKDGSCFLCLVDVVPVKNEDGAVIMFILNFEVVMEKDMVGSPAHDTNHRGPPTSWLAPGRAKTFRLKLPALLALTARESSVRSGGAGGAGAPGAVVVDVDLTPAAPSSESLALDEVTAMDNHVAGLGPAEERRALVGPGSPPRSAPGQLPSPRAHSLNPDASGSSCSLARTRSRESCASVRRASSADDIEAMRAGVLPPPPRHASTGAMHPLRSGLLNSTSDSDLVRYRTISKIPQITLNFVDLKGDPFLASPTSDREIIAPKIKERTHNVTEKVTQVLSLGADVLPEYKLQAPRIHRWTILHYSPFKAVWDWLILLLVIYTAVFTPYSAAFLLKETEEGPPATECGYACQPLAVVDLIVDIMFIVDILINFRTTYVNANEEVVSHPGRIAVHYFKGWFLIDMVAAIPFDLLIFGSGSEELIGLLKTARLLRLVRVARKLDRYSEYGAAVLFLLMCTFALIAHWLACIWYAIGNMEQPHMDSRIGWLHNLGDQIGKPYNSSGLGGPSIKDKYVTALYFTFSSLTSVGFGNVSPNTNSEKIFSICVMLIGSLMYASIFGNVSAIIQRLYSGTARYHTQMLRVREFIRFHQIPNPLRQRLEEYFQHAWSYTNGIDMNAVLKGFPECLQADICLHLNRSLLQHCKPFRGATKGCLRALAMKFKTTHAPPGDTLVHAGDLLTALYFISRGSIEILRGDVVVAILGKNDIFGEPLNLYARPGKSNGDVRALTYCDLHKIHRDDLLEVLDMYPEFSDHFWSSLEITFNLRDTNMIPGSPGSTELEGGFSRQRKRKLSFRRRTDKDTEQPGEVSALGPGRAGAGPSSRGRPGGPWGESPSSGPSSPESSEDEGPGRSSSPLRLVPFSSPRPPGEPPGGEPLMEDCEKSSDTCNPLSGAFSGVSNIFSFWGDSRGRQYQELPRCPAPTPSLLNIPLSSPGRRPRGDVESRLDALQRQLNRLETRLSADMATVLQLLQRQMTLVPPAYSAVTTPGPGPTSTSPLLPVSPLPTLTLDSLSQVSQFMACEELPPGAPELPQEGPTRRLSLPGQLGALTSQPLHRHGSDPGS
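U2OS cells transduced with wild-type KCNH2 virus are loaded with FluxOr dye for 45 min, and thallium flux is measured in kinetic reads before and after stimulation buffer. Rate constants are normalized to DMSO controls.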
Starred values were filed as active, the others as inactive. Unless noted, no stated cut-off is given here; in the data, active means activity change below about -65%; inconclusive means mostly about -30% to -63%; inactive means weaker than that. Unless noted, on the % scale 0 is the no-effect control and ±100 the full control effect.

How did CCN=C1S/C(=C\c2cn(CC(=O)NCc3ccco3)c3ccccc23)C(=O)N1CC do in these assays?
Six1-Eya2 inh: -4; CtBP-E1A inh: 3; KCNH2 3.1 inh: -4; hERG WT inh: 5

How did Cc1ccc(CNC(=O)CCNS(=O)(=O)c2ccc3c(c2)c(=O)n(C)c(=O)n3C)cc1 do in these assays?
KDM4E inh: -11%; Six1-Eya2 inh: -9; CtBP-E1A inh: -16; KCNH2 3.1 inh: -4; hERG WT inh: -7

What do the screens show for `CSCC(C)N1CCC(CO)(CCc2ccccc2)CC1` (stereo not given)?
KDM4E inh: 9%; Six1-Eya2 inh: 9; CtBP-E1A inh: 29; KCNH2 3.1 inh: -7; hERG WT inh: 20

Results for Cc1c(CBr)[n+](=O)c2c(n1[O-])C(Br)CCC2Br (stereo not given) ?
KDM4E inh: 28µM*; Six1-Eya2 inh: 11; CtBP-E1A inh: 8; KCNH2 3.1 inh: 8; hERG WT inh: -3

Results for CC/C=C\C/C=C\C/C=C\C/C=C\C/C=C\C/C=C\CCC(=O)O ?
KDM4E inh: 1%

What do the screens show for `CN1CCN(c2ccc(NC(=S)NC(=O)c3cccc4c(Br)cccc34)cc2)CC1`?
Six1-Eya2 inh: -10; CtBP-E1A inh: -6; KCNH2 3.1 inh: -83*; hERG WT inh: -36

What do the screens show for `CCC(C(=O)N(C(C)C)C(C)C)c1ccccc1` (stereo not given)?
Six1-Eya2 inh: 1; CtBP-E1A inh: 1; KCNH2 3.1 inh: -146*; hERG WT inh: -2

Results for NC(=O)c1csc(-c2ccncc2)n1 ?
KDM4E inh: 6%; Six1-Eya2 inh: -1; CtBP-E1A inh: -13; KCNH2 3.1 inh: 7; hERG WT inh: -16

How did CN(CC(=O)N1CC=C(c2ccccc2)CC1)S(=O)(=O)c1ccc2c(c1)c(=O)n(C)c(=O)n2C do in these assays?
KDM4E inh: inconclusive; Six1-Eya2 inh: -15; CtBP-E1A inh: -5; KCNH2 3.1 inh: -5; hERG WT inh: 8

How did CCn1c2ccccc2c2cc(C3C(C#N)=C(N)Oc4n[nH]c(COC)c43)ccc21 (stereo not given) do in these assays?
KDM4E inh: 10µM*; Six1-Eya2 inh: -2; CtBP-E1A inh: -3; KCNH2 3.1 inh: -23; hERG WT inh: -11

What do the screens show for `COc1cc2c(cc1NCc1ccccn1)oc1ccccc12`?
KDM4E inh: inconclusive; Six1-Eya2 inh: -11; CtBP-E1A inh: -9; KCNH2 3.1 inh: 22; hERG WT inh: -6

Results for CN/N=C(\Cc1nc2ccccc2[nH]1)c1ccc([N+](=O)[O-])cc1 ?
KDM4E inh: inconclusive; Six1-Eya2 inh: -18; CtBP-E1A inh: -1; KCNH2 3.1 inh: -75*; hERG WT inh: inconclusive

Results for COC(=O)c1[nH]c2ccccc2c1NC(=O)CN1CCN(C/C=C/c2ccccc2)CC1 ?
KDM4E inh: inconclusive; Six1-Eya2 inh: -21; CtBP-E1A inh: 2; KCNH2 3.1 inh: -96*; hERG WT inh: -94*

What do the screens show for `O=C(Nc1ccc(S(=O)(=O)N2CCOCC2)cc1)c1ccccc1`?
Six1-Eya2 inh: -12; CtBP-E1A inh: -12; KCNH2 3.1 inh: 2; hERG WT inh: 1

Results for Cc1ccccc1NC1=CC(=O)CC(C)(C)C1 ?
KDM4E inh: 2%; Six1-Eya2 inh: 0; CtBP-E1A inh: 6; KCNH2 3.1 inh: -5; hERG WT inh: -8

Results for C[C@H](CO)N1C[C@H](C)[C@@H](CN(C)Cc2ccccc2)Oc2ccc(NC(=O)Cn3cnnn3)cc2C1=O ?
Six1-Eya2 inh: -3; CtBP-E1A inh: 5; KCNH2 3.1 inh: 8; hERG WT inh: 6

What do the screens show for `O=C(N/N=C/c1ccccc1O)C(=O)N1CCCCCC1`?
Six1-Eya2 inh: -79*; CtBP-E1A inh: -88*; KCNH2 3.1 inh: -4; hERG WT inh: 3

What do the screens show for `O=C(Nc1nc(-c2ccccc2)cs1)C1CCCCN1S(=O)(=O)c1ccc(Cl)cc1` (stereo not given)?
KDM4E inh: -2%; Six1-Eya2 inh: -11; CtBP-E1A inh: -8; KCNH2 3.1 inh: -8; hERG WT inh: 0

What do the screens show for `OCC1(CCOc2ccccc2)CCN(C2Cc3ccccc3C2)CC1`?
KDM4E inh: 3%; Six1-Eya2 inh: -3; CtBP-E1A inh: 0; KCNH2 3.1 inh: -77*; hERG WT inh: 15

How did CN(C)CCCN(C(=O)CCOc1ccccc1)c1nc2c(F)cccc2s1 do in these assays?
KDM4E inh: 2%; Six1-Eya2 inh: -7; CtBP-E1A inh: 0; KCNH2 3.1 inh: -12; hERG WT inh: 5

What do the screens show for `Cc1ccc(N2CCN(C(=O)c3ccccc3NC(=O)c3ccccc3C(=O)O)CC2)cc1`?
KDM4E inh: inconclusive; Six1-Eya2 inh: 14; CtBP-E1A inh: 22; KCNH2 3.1 inh: -9; hERG WT inh: -72*

Results for CC(c1ccccn1)N(CCN(C)C)C(=S)Nc1cccc(F)c1 (stereo not given) ?
KDM4E inh: inconclusive; Six1-Eya2 inh: inconclusive; CtBP-E1A inh: inconclusive; KCNH2 3.1 inh: 9; hERG WT inh: 3

What do the screens show for `COc1ccc(C(=O)COC(=O)CNC(=O)c2ccccc2)cc1F`?
Six1-Eya2 inh: -1; CtBP-E1A inh: -3; KCNH2 3.1 inh: 12; hERG WT inh: 14

How did O=C1Nc2ccccc2CCC1Sc1nnc(-c2ccc(Cl)cc2)s1 (stereo not given) do in these assays?
Six1-Eya2 inh: 5; CtBP-E1A inh: 5; KCNH2 3.1 inh: -72*; hERG WT inh: 6

How did O=C1c2cccc(Cl)c2C(=O)c2c1cccc2N1CCCC1 do in these assays?
Six1-Eya2 inh: -91*; CtBP-E1A inh: -90*; KCNH2 3.1 inh: -11; hERG WT inh: -2

What do the screens show for `O=S(=O)(Nc1cccc(-c2cn3cccnc3n2)c1)c1ccccc1`?
KDM4E inh: -2%; Six1-Eya2 inh: -83*; CtBP-E1A inh: -21; KCNH2 3.1 inh: 7; hERG WT inh: -13

How did CCCc1cc(N2CCN(C(=O)c3ccco3)CC2)n2c(nc3ccccc32)c1C#N do in these assays?
KDM4E inh: inconclusive; Six1-Eya2 inh: inconclusive; CtBP-E1A inh: -67*; KCNH2 3.1 inh: -8; hERG WT inh: -1

What do the screens show for `O=C(CSc1nc2ccccc2c(=O)n1Cc1ccc(F)cc1)NCc1cccs1`?
KDM4E inh: -1%; Six1-Eya2 inh: 9; CtBP-E1A inh: 1; KCNH2 3.1 inh: -95*; hERG WT inh: -26

How did CCOc1ccc(N2CC(C(=O)NC3CCCC3)CC2=O)cc1 (stereo not given) do in these assays?
Six1-Eya2 inh: 6; CtBP-E1A inh: 10; KCNH2 3.1 inh: -18; hERG WT inh: 0

How did O=C(Nc1ccc2ccccc2c1)C(=O)C1C(=O)Nc2ccccc21 (stereo not given) do in these assays?
KDM4E inh: 8.9µM*

How did CCC(=O)N1CCN(c2ccc(NC(=O)c3ccco3)cc2Cl)CC1 do in these assays?
Six1-Eya2 inh: -4; CtBP-E1A inh: 7; hERG WT inh: -4

Results for COCc1c(C(=O)N/N=C\c2ccccn2)nnn1-c1nonc1N ?
Six1-Eya2 inh: -74*; CtBP-E1A inh: -70*; KCNH2 3.1 inh: 13; hERG WT inh: -1
